Assay outcomes from PubChem.
OPRM1-OPRD1 inv – inverse agonists of MOR-DOR heterodimerization, primary screen, cell-based, luminescence. cell-based MOR-DOR heterodimer luminescence, inverse agonism. inhibition, % at 9.3 µM. hit rate 0.21% among 340,000. AID 504357, 2011; in the data active = inhibition above about 22%, passing the limit was not always enough
MOR-DOR ag – agonists of OPRM1-OPRD1 heterodimerization, primary screen, cell-based, luminescence; hit rate 0.3% among 340,000; AID 504326, 2011; Mu-type opioid receptor (Homo sapiens) + Delta-type opioid receptor (Homo sapiens), …; activation, % at 9.3 µM; cells; in the data active = activation above about 18%
V-ATPase pHluor – regulators of yeast V-ATPase proton pumping, primary screen, pHLuorin cytosolic pH fluorescence | S. cerevisiae | response, % at 10 µM | hit rate 0.37% among 350,000; in the data active = response mostly above about 7.3%, no sharp cut-off; inactive = mostly below about 5.4%; also: actives read high
beta cell repl – inducers of MIN6 beta-cell proliferation, primary screen, ATP luminescence, uHTS. MIN6 cells proliferation, ATPlite luminescence, 48 h; cells starved in 0.2% serum; 100% = growth in 10% serum. hit rate 0.29% among 330,000. proliferation, % at 10 µM. AID 2380, 2010;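 active = compounds whose signal lies at least 3.5 SD above the mean of all wells on their plate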
HTR5A ag ctr – HTR5A agonists in luminescence cell assay, primary screen, counter-screen for OPRM1-OPRD1 heterodimer agonist project, full-deck HTS; 5-hydroxytryptamine receptor 5A (Homo sapiens), P47898; cell-based; activation, % at 9.3 µM; hit rate 0.61% among 340,000; AID 504692, 2011; in the data active = activation mostly above about 9.5%, no sharp cut-off; inactive = mostly below about 7.6%
Target sequence (P47898 whole entry, looked up): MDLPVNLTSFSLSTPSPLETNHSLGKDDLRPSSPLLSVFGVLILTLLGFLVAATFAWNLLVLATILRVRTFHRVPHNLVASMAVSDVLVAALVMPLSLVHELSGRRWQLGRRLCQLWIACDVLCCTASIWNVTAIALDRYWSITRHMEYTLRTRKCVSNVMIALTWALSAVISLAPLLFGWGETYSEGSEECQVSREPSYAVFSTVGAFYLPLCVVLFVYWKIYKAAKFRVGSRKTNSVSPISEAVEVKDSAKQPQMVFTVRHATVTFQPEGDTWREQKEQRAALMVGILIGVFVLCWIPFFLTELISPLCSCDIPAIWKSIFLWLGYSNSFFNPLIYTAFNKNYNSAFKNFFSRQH
HTR5A inv ag – HTR5A inverse agonists in luminescence cell assay, primary screen, counter-screen for OPRM1-OPRD1 heterodimer inverse agonist project, full-deck HTS. HTR5A cell line, inverse agonism. inhibition, % at 9.3 µM. hit rate 0.083% among 340,000; in the data active = inhibition mostly above about 23%, no sharp cut-off; inactive = mostly below about 18%
Large screens that a line does not name were inactive. Compounds with a hit are over-represented: about 1.7% of the library has one in this group of screens.

COc1ccc(C(=O)Nc2ccccc2[N+](=O)[O-])cc1S(=O)(=O)N1CCOCC1	none
O=C(CNc1ccccc1)N/N=C/c1c[nH]c2ccccc12	HTR5A ag ctr 13
CCCC(=O)NC1=C(C#N)C2(CCCC2)Cc2ccccc21	HTR5A ag ctr 10.5
COc1cccc(C(=O)N2CCCc3ccccc32)c1OC	none (no result: OPRM1-OPRD1 inv, MOR-DOR ag, beta cell repl, HTR5A ag ctr, HTR5A inv ag)
Cc1cccc2c1-c1sc(C(=O)Nc3cccnc3)cc1CO2	HTR5A ag ctr 11
C=CCn1c(O)c(N=NC(=O)CNC(=O)Cc2ccccc2)c2ccccc21	HTR5A ag ctr 10.9
COc1cc(/C=C/C(=O)OCC(=O)Nc2cc(C)c(C)cc2[N+](=O)[O-])ccc1O	HTR5A ag ctr 11.4
Cc1ccc(Nc2nc(N)nc(CCl)n2)c(C)c1	MOR-DOR ag 61, HTR5A ag ctr 63
COC(=O)c1c(NC(=O)CSc2nc3nc(C)cc(C)n3n2)sc(C)c1C	none
COc1cccc(OCc2cc(C3Nc4ccccc4C(=O)N3Cc3ccco3)ccc2OC)c1 (stereo not drawn)	none (no result: beta cell repl)
N#CCCN(Cc1cccnc1)C(=O)c1sc2cc(F)ccc2c1Cl	none
COc1ccccc1C(c1nnnn1C(C)(C)C)N1CCCc2ccccc21 (stereo not drawn)	HTR5A ag ctr 13 (no result: V-ATPase pHluor)
C/C(=N/NS(=O)(=O)c1ccc(C)cc1)c1c[nH]c2ccccc12	HTR5A ag ctr 11
Clc1cccc(CN2CCc3c([nH]c4ccccc34)C2)c1	none
COc1ccc(N(C(=O)c2cnccn2)C(C(=O)NC2CCCCC2)c2ccc(Cl)cc2)cc1 (stereo not drawn)	none
CCc1nnc(NC(=O)c2nc(S(=O)(=O)Cc3cccc(C)c3)ncc2Cl)s1	HTR5A ag ctr 9.1
COC(=O)C(NNc1ccccc1C)(NC(=O)c1ccc(F)cc1)C(F)(F)F (stereo not drawn)	V-ATPase pHluor 8.7
CC/C(O)=C(/C#N)c1nnc2n1CCCCC2	none
Cc1cc(C)n(-c2ccc(C(=O)NCC(c3ccco3)N3CCCC3)cc2)n1 (stereo not drawn)	V-ATPase pHluor 16
CCC(O)(C(=O)Nc1ccccc1C(F)(F)F)c1ccccc1OC (stereo not drawn)	none
Cc1nc2sc(C(c3ccc(Cl)cc3)N3CC(C)OC(C)C3)c(O)n2n1 (stereo not drawn)	HTR5A ag ctr 11
Cc1cccc2c1-c1sc(C(=O)NCCCN3CCC(C)CC3)cc1CO2	HTR5A ag ctr 11
CC1=CC(=NOC(=O)/C=C/c2ccccc2)C=C(C)C1=O	none
CCc1ccc(N2CC(C(=O)N3CCN(c4ccccn4)CC3)CC2=O)cc1 (stereo not drawn)	none
COc1ccc2nc(SCC(=O)C(C)(C)C)[nH]c2c1	none
O=S(=O)(c1ccc2c(c1)OCCO2)N1CCN(Cc2ccccc2)CC1	HTR5A ag ctr 14
O=S(=O)(NCCC1=CCCCC1)c1ccccc1Cl	none
NC1=CC(=O)c2cccc3cccc1c23	none (no result: OPRM1-OPRD1 inv, MOR-DOR ag, V-ATPase pHluor, HTR5A ag ctr, HTR5A inv ag)
C[C@H](CO)N1C[C@H](C)[C@@H](CN(C)C(=O)C2CC2)OCc2cnnn2CCCC1=O	none (no result: OPRM1-OPRD1 inv, MOR-DOR ag, beta cell repl, HTR5A ag ctr, HTR5A inv ag)
COc1ccc(OC)c(-c2cc(C(=O)N3CCN(c4ccccc4)CC3)no2)c1	V-ATPase pHluor 18
Cc1ccc(NC(=O)CSc2nnc(-c3cccnc3)n2CCN2CCCCC2)cc1	none
C=CCc1c(C)c(C#N)c2nc3ccccc3n2c1N1CCCCC1	none
Cc1ccc(CCNC(=O)CCNS(=O)(=O)c2ccc3c(c2)c(=O)n(C)c(=O)n3C)cc1	V-ATPase pHluor 20
OCCC1CN(Cc2ccc3nsnc3c2)CCN1CCc1ccccc1 (stereo not drawn)	none
O=C(CN1C(=O)C(=O)c2ccccc21)OCN1C(=O)c2ccccc2C1=O	none
CCOC(=O)C(NC(C)=O)(Nc1ccc(F)cc1)C(F)(F)F (stereo not drawn)	none
COc1ccc(NS(=O)(=O)c2ccc3c(c2)CCC(=O)N3)c(OC)c1	V-ATPase pHluor 19
Cc1cccc(NC(=O)N2C3CCCC2CC(NC(=O)C(C)(C)C)C3)c1 (stereo not drawn)	none
Cc1cccc(NC(=S)N/N=C/c2ccc(Cl)c([N+](=O)[O-])c2)c1	HTR5A ag ctr 9.3
COc1cccc(C2NC(=O)N(CCCC(=O)O)C(C)=C2C(=O)OCc2ccccc2)c1 (stereo not drawn)	none (no result: OPRM1-OPRD1 inv, MOR-DOR ag, V-ATPase pHluor, HTR5A ag ctr, HTR5A inv ag)
COC(=O)c1cccc2c1NC(=O)C2=O	none
Cc1cccc(C(=O)NNC(=O)c2ccccc2C)c1	none
N/C(=N\OC(=O)c1ccc2ccccc2c1)c1ccccc1Cl	MOR-DOR ag 22.0, HTR5A ag ctr 29.2
CCC(C)N(C(=O)COC(=O)COc1c(C)cc(C)cc1C)C1CCS(=O)(=O)C1 (stereo not drawn)	none
Cc1ccc(S(=O)(=O)ON2C(=O)c3ccccc3C2=O)c(C)c1	V-ATPase pHluor 8.1 (no result: beta cell repl)
C/C(=N/NS(=O)(=O)c1cc(C)ccc1C)c1c[nH]c2ccccc12	HTR5A ag ctr 12
C=CCn1c(SCC(=O)NCCO)nc2sc(C)c(C)c2c1=O	beta cell repl 13
COC(=O)c1sc(N)c(C(=O)OC)c1COC(=O)c1c(C)noc1C	OPRM1-OPRD1 inv 46.1, HTR5A inv ag 45.8
CCOC(=O)/C(=C/c1ccc(OC(F)F)cc1)C1=Nn2c(nnc2-c2ccc(Cl)cc2)SC1	HTR5A ag ctr 8.4 (no result: beta cell repl)
CCOc1ccc(CN(C)c2nc(-c3cccnc3)nc3ccccc23)cc1OC	V-ATPase pHluor 15.7
CC1CCCN(CCCNC(=O)c2cc3c(s2)-c2ccccc2OC3)C1 (stereo not drawn)	HTR5A ag ctr 11
CC[N+]1(C)CC2CCC(C)(C1)C2(C)C (stereo not drawn)	none (no result: beta cell repl)
CCOC(=O)c1ccc(Nc2nc(C)nc3c2nnn3Cc2ccccc2)cc1	HTR5A ag ctr 8.5
C=CCN1CCCC1CNC(=O)c1cc2[nH]nnc2cc1OC (stereo not drawn)	V-ATPase pHluor 15
CC(C)(C)c1ccc(CNc2ccc([N+](=O)[O-])cn2)cc1	none (no result: beta cell repl)
CCC(NC(=O)Nc1nnc(C(F)(F)F)s1)(C(F)(F)F)C(F)(F)F	HTR5A ag ctr 12
C=CCOc1ccc(/C=N/NC(=O)c2c(C)nc3ccc(Cl)cn23)cc1	HTR5A ag ctr 11
O=C1C=C(c2ccc3c(c2)oc2ccccc23)C[C@@H](c2ccc3c(c2)OCO3)C1	none
COC(=O)c1ccsc1NS(=O)(=O)c1ccccc1	none
C/C(=N\NC(=O)c1ccccn1)c1ccc(C(=O)O)s1	none (no result: OPRM1-OPRD1 inv, MOR-DOR ag, V-ATPase pHluor, HTR5A ag ctr, HTR5A inv ag)
C=C1c2nc3ccccc3n2C=C(c2ccc(C)cc2)N1c1ccccc1	none (no result: beta cell repl)
CCN(CC)S(=O)(=O)c1ccc(OCC(=O)NC(=O)c2ccccc2OC)c([N+](=O)[O-])c1	none
COc1ccc(C(=O)CC2OC(=O)c3c2ccc(OC)c3OC)cc1 (stereo not drawn)	HTR5A ag ctr 12.7
